# Measured values: PubChem BioAssay (NCATS)
# Inconclusive results are not listed. Where a call stands in place of a potency, no number is given. The source made the active and inactive calls. Unless noted, calls come from the whole dose curve; as a rule, active = well fitted curve in the direction sought with a large enough effect in the repeat runs; inconclusive = weak or mixed curves; inactive = no such curve, though single readings can be large; an effect the other way counts as inactive or inconclusive.
# What was measured:
# [1] = Primary qHTS for small molecule stabilizers of the endoplasmic reticulum resident proteome: Secreted ER Calcium Modulated Protein (SERCaMP) assay (AID 1508630; active = well fitted curve in the direction sought with a large enough effect; an effect the other way counts as inactive or inconclusive)
# Summary of the method: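 The SH-SY5Y reporter protocol was run at 3 concentrations up to 38.3 uM (primary) or 11 concentrations (follow-up): 16 h compound, 100 nM thapsigargin for 4 h, then extracellular luciferase luminescence.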
# [2] = A High-Content qHTS Against Drug Library for the Identification of Small Molecules that Inhibit DYT1 Early Onset Primary Dystonia-Associated Cell Pathology (AID 1645839; calls by dose curve)
# Summary of the method: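 Induced EGFP-delE TorsinA cells are imaged after 48 h of compound treatment. Punctate fusion-protein distribution gives the %pathology value, while nuclei counts flag toxicity. Wild-type EGFP-hTOR1A cells define the normal pattern.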
# [3] = biological target: Cytochrome P450 2D6 (Homo sapiens) (UniProt P10635); assay: Cytochrome P450 family 2 subfamily D member 6 (CYP2D6) small molecule antagonists: luciferase biochemical (cell-free) qHTS assay (AID 1645840); note: nearly all actives have a fitted effect of over 55% in size; note: potency is the fitted concentration of half-maximal effect
# Cytochrome P450 2D6 (Homo sapiens), sequence (P10635 whole entry, looked up): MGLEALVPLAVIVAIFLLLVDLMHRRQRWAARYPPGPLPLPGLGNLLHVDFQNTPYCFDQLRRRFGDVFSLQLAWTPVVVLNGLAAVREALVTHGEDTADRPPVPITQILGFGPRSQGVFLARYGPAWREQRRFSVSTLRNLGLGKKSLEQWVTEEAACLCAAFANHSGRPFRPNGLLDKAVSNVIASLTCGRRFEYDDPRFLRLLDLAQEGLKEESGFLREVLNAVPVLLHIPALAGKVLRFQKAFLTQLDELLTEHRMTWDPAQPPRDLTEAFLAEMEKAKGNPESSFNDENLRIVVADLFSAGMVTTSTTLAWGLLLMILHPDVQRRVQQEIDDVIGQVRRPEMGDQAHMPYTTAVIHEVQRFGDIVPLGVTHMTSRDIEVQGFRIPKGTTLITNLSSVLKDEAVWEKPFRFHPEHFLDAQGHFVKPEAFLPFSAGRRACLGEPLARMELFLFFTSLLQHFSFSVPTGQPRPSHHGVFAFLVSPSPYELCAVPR
# Summary of the method: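 P450-Glo CYP2D6 system: proluciferin substrate converted by enzyme to luciferin, read by luminescence proportional to activity. Enzyme-substrate mix with compound 10 min at room temperature, then NADPH regeneration 1 h before detection reagent.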
# [4] = biological target: Cytochrome P450 2C9 (Homo sapiens) (UniProt P11712); assay: Cytochrome P450 family 2 subfamily C member 9 (CYP2C9) small molecule antagonists: luciferase biochemical (cell-free) qHTS assay (AID 1645842); note: nearly all actives have a fitted effect of over 55% in size; note: potency is the fitted concentration of half-maximal effect
# Cytochrome P450 2C9 (Homo sapiens), sequence (P11712 whole entry, looked up): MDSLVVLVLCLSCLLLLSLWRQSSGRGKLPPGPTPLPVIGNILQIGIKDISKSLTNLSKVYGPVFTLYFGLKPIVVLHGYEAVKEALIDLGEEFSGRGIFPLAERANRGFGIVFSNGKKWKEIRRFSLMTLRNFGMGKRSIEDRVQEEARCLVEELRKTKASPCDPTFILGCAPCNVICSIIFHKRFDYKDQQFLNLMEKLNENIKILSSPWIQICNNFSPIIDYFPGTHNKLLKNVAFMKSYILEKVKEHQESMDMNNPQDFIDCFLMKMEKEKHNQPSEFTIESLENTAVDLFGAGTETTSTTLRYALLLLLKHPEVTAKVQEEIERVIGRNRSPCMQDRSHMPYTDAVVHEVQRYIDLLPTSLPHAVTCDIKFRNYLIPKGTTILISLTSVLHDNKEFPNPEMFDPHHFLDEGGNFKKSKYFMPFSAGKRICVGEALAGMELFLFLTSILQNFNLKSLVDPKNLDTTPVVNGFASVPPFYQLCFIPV
# Summary of the method: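 P450-Glo CYP2C9 system: proluciferin substrate with enzyme in mix containing 0.4% BSA, 10 min at room temperature, then NADPH regeneration solution added and incubated 1 h at 37C. Detection reagent stopped reaction; luminescence read after 20 min as RLU.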
# [5] = Cytotoxicity counterscreen for inhibitors of SARS-CoV-2 cell entry (AID 1645845; calls by dose curve; note: nearly all actives have a fitted effect of over 50% in size; note: potency is the fitted concentration of half-maximal effect)
# Summary of the method: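 After a 15 min room-temperature ATPLite 1step step, luminescence reflected ATP remaining in HEK293-ACE2 cells exposed to compound for 1 h plus 48 h at 37 C, with percent activity set by cell and no-cell controls.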
# [6] = Primary qHTS to identify inhibitors of SARS-CoV-2 cell entry (AID 1645846; calls by dose curve; note: nearly all actives have a fitted effect of over 45% in size; note: potency is the fitted concentration of half-maximal effect); details: activity change, negative = inhibition: at 57.1 µM (top of the series) unless noted
# Summary of the method: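 HEK293-ACE2 (Expi293F, stable hACE2), 1500 cells/well, o/n 37C; cpd 23 nL pin, 1 h; MLV-PP w/ SARS-CoV-2-S (Wuhan-Hu-1, Δ19 C-term); 48 h 37C; Bright-Glo luminescence; normalized vs S-PP and bald PP.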
# Papain (Carica papaya) = Papain (Carica papaya) (UniProt P00784); assay: Primary qHTS assay for inhibitors of the protease papain (AID 1645873; active = well fitted curve in the direction sought with a large enough effect; an effect the other way counts as inactive or inconclusive;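 note: papain turnover of Z-FR-AMC read as the AMC fluorescence gain over 10 min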)
# Papain (Carica papaya), sequence (P00784 whole entry, looked up): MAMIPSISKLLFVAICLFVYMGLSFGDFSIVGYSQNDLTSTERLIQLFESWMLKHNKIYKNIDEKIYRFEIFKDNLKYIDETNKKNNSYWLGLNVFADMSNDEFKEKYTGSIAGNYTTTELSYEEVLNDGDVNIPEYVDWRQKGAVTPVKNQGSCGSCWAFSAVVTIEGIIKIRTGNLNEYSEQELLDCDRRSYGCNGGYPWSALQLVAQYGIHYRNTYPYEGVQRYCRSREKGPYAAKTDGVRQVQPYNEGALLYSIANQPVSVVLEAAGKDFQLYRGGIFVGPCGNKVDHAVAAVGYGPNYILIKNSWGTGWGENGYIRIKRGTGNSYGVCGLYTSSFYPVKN
# [7] = biological target: Cytochrome P450 3A4 (Homo sapiens) (UniProt P08684); assay: Cytochrome P450 family 3 subfamily A member 4 (CYP3A4) small molecule antagonists: luciferase qHTS assay (AID 1645841); note: nearly all actives have a fitted effect of over 45% in size; note: potency is the fitted concentration of half-maximal effect
# Cytochrome P450 3A4 (Homo sapiens), sequence (P08684 whole entry, looked up): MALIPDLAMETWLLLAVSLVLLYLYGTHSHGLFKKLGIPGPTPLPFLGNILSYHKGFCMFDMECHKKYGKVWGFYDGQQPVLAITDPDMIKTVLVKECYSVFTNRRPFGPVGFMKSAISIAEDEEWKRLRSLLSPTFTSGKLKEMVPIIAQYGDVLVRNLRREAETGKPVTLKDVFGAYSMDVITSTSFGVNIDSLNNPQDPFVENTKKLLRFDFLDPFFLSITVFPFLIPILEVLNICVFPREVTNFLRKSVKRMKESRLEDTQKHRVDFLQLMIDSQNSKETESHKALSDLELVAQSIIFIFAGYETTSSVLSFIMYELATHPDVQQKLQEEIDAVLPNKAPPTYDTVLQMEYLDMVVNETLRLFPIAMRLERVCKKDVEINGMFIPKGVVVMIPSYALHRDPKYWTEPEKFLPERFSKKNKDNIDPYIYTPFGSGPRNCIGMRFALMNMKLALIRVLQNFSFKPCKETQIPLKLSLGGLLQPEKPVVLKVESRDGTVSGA
# Summary of the method: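 P450-Glo CYP3A4 enzyme with proluciferin substrate was preincubated with DMSO-dissolved compounds for 10 min at room temperature. NADPH regeneration solution started a 1 h reaction. Detection reagent stopped it, and luminescence was read after 20 min.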
structure (smiles),measurement,setting,value
C[N+]1(C)[C@@H]2CC[C@H]1CC(OC(=O)C(CO)c1ccccc1)C2 (some centres undefined),outcome,[1],inactive
same,outcome,[2],inactive
same,Potency,[3],inactive
same,Potency,[4],inactive
same,Potency,[5],inactive
same,Potency,[6],inactive
CCCCCCCCC(=O)NCc1ccc(O)c(OC)c1,outcome,[1],inactive
same,outcome,[2],inactive
same,Potency,[3],13.8 µM (active)
same,Potency,[4],0.692 µM (active)
same,Potency,[5],inactive
same,"activity change, negative = inhibition",[6],4.35%
COC(=O)C1=CCCN(C)C1,outcome,[1],inactive
same,outcome,[2],inactive
same,Potency,[3],inactive
same,Potency,[4],inactive
same,outcome,Papain (Carica papaya),inactive
CC[n+]1c(-c2ccccc2)c2cc(N)ccc2c2ccc(N)cc21,outcome,[2],inactive
same,Potency,[3],3.47 µM (active)
O=C1CN2CCOC2(c2ccccc2Cl)c2cc(Cl)ccc2N1 (centres undefined),outcome,[1],inactive
same,Potency,[4],inactive
same,"activity change, negative = inhibition",[6],-6.92%
CNC(=O)NC(O)C(Cl)(Cl)Cl (centres undefined),outcome,[2],inactive
same,Potency,[3],inactive
same,Potency,[4],inactive
C[C@]12CC[C@H]3[C@@H](CCC4=CC(=O)CC[C@@]43C)[C@@H]1CC[C@@H]2C(=O)O,outcome,[2],inactive
same,Potency,[3],inactive
same,Potency,[4],inactive
C=CCN1CC[C@]23CCCC[C@H]2[C@H]1Cc1ccc(O)cc13,outcome,[1],inactive
same,outcome,[2],inactive
same,Potency,[4],inactive
same,Potency,[5],inactive
same,"activity change, negative = inhibition",[6],-14.7%
C#C[C@]1(O)C=C[C@H]2[C@@H]3CCC4=CC(=O)CC[C@@H]4[C@H]3CC[C@@]21CC,outcome,[1],inactive
same,outcome,[2],inactive
same,Potency,[4],2.75 µM (active)
same,Potency,[5],inactive
same,"activity change, negative = inhibition",[6],-10.9%
C[C@H](CN1CCOCC1)C(C(=O)N1CCCC1)(c1ccccc1)c1ccccc1,outcome,[2],inactive
same,Potency,[3],38.6 µM (active)
COc1ccc2c3c1O[C@H]1[C@@H](O)C=C[C@H]4[C@@H](C2)N(C)CC[C@@]341,outcome,[1],inactive
same,Potency,[4],inactive
CCO[C@H]1O[C@@H]2OC3(C)CC[C@H]4[C@H](C)CC[C@@H]([C@H]1C)[C@@]24OO3,outcome,[2],inactive
same,Potency,[3],inactive
same,Potency,[4],15.5 µM (active)
CCC(OC(C)=O)C(CC(C)NC)(c1ccccc1)c1ccccc1 (centres undefined),outcome,[1],inactive
same,Potency,[3],18 µM (active)
CC1Sc2c(C(=O)O)c(=O)c3cc(F)c(N4CCNCC4)cc3n21 (centres undefined),outcome,[2],inactive
same,Potency,[3],inactive
same,Potency,[4],inactive
NC(=O)OCCCc1ccccc1,outcome,[2],inactive
same,Potency,[3],inactive
same,Potency,[7],inactive
same,Potency,[4],inactive
same,Potency,[5],inactive
same,Potency,[6],inactive
CC(Cc1ccccc1)NCc1ccccc1Cl (centres undefined),outcome,[1],inactive
same,outcome,[2],inactive
same,Potency,[3],0.155 µM (active)
same,Potency,[5],inactive
same,"activity change, negative = inhibition",[6],-7.69%
C[C@]12Cc3nonc3C[C@@H]1CC[C@@H]1[C@@H]2CC[C@@]2(C)[C@H]1CC[C@]2(C)O,outcome,[2],inactive
same,Potency,[3],inactive
COP(=S)(OC)Oc1ccc(Sc2ccc(OP(=S)(OC)OC)cc2)cc1,outcome,[2],inactive
same,Potency,[3],inactive
same,Potency,[7],7.76 µM (active)
same,Potency,[4],15.5 µM (active)
Nc1ccc(N)cc1,outcome,[1],inactive
same,Potency,[3],3.09 µM (active)
same,Potency,[4],15.5 µM (active)
CC(=O)OC1(c2ccccc2)CCN(CCc2ccccc2)CC1,outcome,[1],inactive
same,Potency,[7],inactive
O=C(CBr)Nc1ccc(Cl)cc1C(=O)c1ccccc1F,outcome,[2],inactive
COP(=O)(OC)C(O)C(Cl)(Cl)Cl (centres undefined),outcome,[1],inactive
same,outcome,[2],inactive
same,Potency,[5],inactive
same,"activity change, negative = inhibition",[6],-13.6%
C[C@]12C=CC(=O)C=C1CC[C@@H]1[C@@H]2CC[C@@]2(C)[C@H]1CC[C@]2(C)O,outcome,[2],inactive
same,Potency,[3],inactive
same,Potency,[7],inactive
same,Potency,[4],inactive
O=C(O)CCCCCCNC1c2ccccc2CCc2ccccc21,outcome,[1],inactive
same,outcome,[2],inactive
same,Potency,[4],inactive
CN(C)CCc1c[nH]c2ccccc12,outcome,[2],inactive
same,Potency,[3],62.8 µM (active)
same,Potency,[7],inactive
same,Potency,[4],inactive
C[C@]12CC[C@H](O)CC1=CC[C@@H]1[C@@H]2CC[C@]2(C)C(=O)CC[C@@H]12,outcome,[1],inactive
same,outcome,[2],inactive
same,Potency,[4],inactive
same,Potency,[5],inactive
same,Potency,[6],inactive
CCCCCCCCCCCC[N+](C)(C)CCOc1ccccc1,outcome,[1],inactive
same,Potency,[3],1.74 µM (active)
same,Potency,[5],20 µM (active)
C[C@@H]1O[C@@H](O[C@@H]2C=C3CC[C@@H]4[C@H](CC[C@]5(C)[C@@H](c6ccc(=O)oc6)CC[C@]45O)[C@@]3(C)CC2)[C@H](O)[C@H](O)[C@H]1O,outcome,[1],inactive
same,outcome,[2],inactive
same,Potency,[3],inactive
same,"activity change, negative = inhibition",[6],-97.4%
CCC1(CC)C(=O)NC(=O)NC1=O,outcome,[2],inactive
same,Potency,[3],inactive
same,Potency,[7],inactive
same,Potency,[4],inactive
CCOC(=O)NC(C)(C)Cc1ccc(Cl)cc1,outcome,[2],inactive
same,Potency,[3],inactive
same,Potency,[4],15.5 µM (active)
CC[C@H]1C[C@H]2[C@@H]3CCC4=CC(=O)CC[C@@H]4[C@H]3CC[C@]2(C)[C@H]1O,outcome,[1],inactive
same,outcome,[2],inactive
same,Potency,[3],inactive
same,Potency,[5],inactive
same,Potency,[6],inactive
Cc1ccc([N+](=O)[O-])[c]2c1[O][Hg]2,outcome,[1],inactive
same,Potency,[3],0.347 µM (active)
same,Potency,[7],0.977 µM (active)
same,Potency,[4],0.436 µM (active)
same,Potency,[6],5.62 µM (active)
O=C(CCl)c1ccc(Cl)cc1Cl,outcome,[1],inactive
same,Potency,[3],inactive
CC(C)NCC(O)c1ccc(N)c(C#N)c1 (centres undefined),outcome,[2],inactive
CNC(C)Cc1ccccc1OC (centres undefined),outcome,[1],inactive
same,outcome,[2],inactive
same,Potency,[4],inactive
same,Potency,[5],inactive
same,Potency,[6],inactive
CC[C@]1(O)CC[C@H]2[C@@H]3CCC4=CCCC[C@@H]4[C@H]3CC[C@@]21C,outcome,[1],inactive
same,Potency,[3],17.4 µM (active)
same,Potency,[4],inactive
same,Potency,[5],inactive
